Compounds without any hit were thinned out: in the full panel of roughly 79,000, 15% have a hit. Unmarked numbers belong to inactive results. The source made the active and inactive calls. Cut-off read from the data, not from the text of the source: active = growth inhibition above about 70%; inactive = the rest.
Tests used:
[1] = NCI Yeast Anticancer Drug Screen. Data for the rad50 strain (AID 155);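 note: 0% = growth of vehicle-only cultures of the same strain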; settings: S. cerevisiae rad50 strain growth inhibition, hits give high values
Method in brief: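 Relative growth inhibition (compound vs vehicle) was measured in yeast with a defined repair-gene alteration.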

[2] = NCI Yeast Anticancer Drug Screen. Data for the mec2-1 strain (AID 157); settings: S. cerevisiae mec2-1 strain, hits give high values
Method in brief: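 mec2-1 yeast strain, carrying an alteration in DNA damage repair or cell cycle control, was exposed to compounds; growth inhibition was measured relative to vehicle-treated controls.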

[3] = NCI Yeast Anticancer Drug Screen. Data for the sgs1 mgt1 strain (AID 161);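 note: 0% = growth of cultures given vehicle only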; settings: S. cerevisiae sgs1 mgt1 strain, hits give high values
Method in brief: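 Percent growth inhibition was derived by comparing compound-exposed mutant yeast with vehicle-exposed cultures. The strain carries alterations in DNA damage repair.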

[4] = NCI Yeast Anticancer Drug Screen. Data for the cln2 rad14 strain (AID 165);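 note: 0% = growth equal to vehicle treated cultures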; settings: S. cerevisiae cln2 rad14 strain, hits give high values
Method in brief: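 Yeast carrying cln2 and rad14 alterations (cell cycle control and DNA damage repair) were exposed to compounds. Growth inhibition was measured against vehicle-treated controls.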

[5] = NCI Yeast Anticancer Drug Screen. Data for the bub3 strain (AID 167); settings: S. cerevisiae bub3 mutant strain, hits give high values
Method in brief: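 Screening used yeast with an engineered genetic alteration affecting cell cycle control. Compound-exposed cultures were compared with vehicle cultures, and reduced growth was taken as inhibition.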

[6] = NCI Yeast Anticancer Drug Screen. Data for the mlh1 rad18 strain (AID 175); settings: S. cerevisiae mlh1 rad18 strain growth inhibition, hits give high values
Method in brief: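 Growth inhibition of the yeast strain was measured after compound exposure and expressed relative to vehicle-treated controls. The strain carries defined defects in DNA damage repair.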

[7] = at 5.0 µM (retest, dose inferred, filed as 0.5)
[8] = at 50.0 µM (retest, dose inferred, filed as 5.0)

SMILES | growth inhibition [1, 7] | growth inhibition [1, 8] | growth inhibition ([1]; at 50.0 µM) | growth inhibition [2, 7] | growth inhibition [2, 8] | growth inhibition ([2]; at 50.0 µM) | growth inhibition [3, 7] | growth inhibition [3, 8] | growth inhibition ([3]; at 50.0 µM) | growth inhibition [4, 7] | growth inhibition [4, 8] | growth inhibition ([4]; at 50.0 µM) | growth inhibition [5, 7] | growth inhibition [5, 8] | growth inhibition ([5]; at 50.0 µM) | growth inhibition [6, 7] | growth inhibition [6, 8] | growth inhibition ([6]; at 50.0 µM)
CCCCCCCCCCCCCCCC[N+]1(C)CCCC1c1cccnc1 (stereo not given) | 93% (active) | 99% (active) | 14.3% | 90% (active) | 99% (active) | 55.5% | 99% (active) | 99% (active) | 40.8% | 70% (active) | 99% (active) | 1.5% | 96% (active) | 99% (active) | 99% (active) | 89% (active) | 99% (active) | 68.8%
CCCCCCCCCCCCCCCCSC(=NCC)NCC | 99% (active) | 99% (active) | 99.3% (active) | 67% | 99% (active) | 99.7% (active) | 98% (active) | 100% (active) | 99.6% (active) | 23% | 99% (active) | 98.3% (active) | 81% (active) | 99% (active) | 99.5% (active) | 98% (active) | 99% (active) | 99.3% (active)
CCCOS(=O)(=O)c1ccccc1 | 14% | 1% | 0.7% | 19% | 38% | 12.3% | -7% | 4% | 10.1% | 38% | 35% | -2.2% | 23% | 42% | -1.4% | 11% | 32% | 14.3%
N#CC(=C1SCS1)[N+](=O)[O-] | 91% (active) | 99% (active) | 91.1% (active) | 98% (active) | 100% (active) | 92.4% (active) | 98% (active) | 100% (active) | 92% (active) | 31% | 99% (active) | 92.2% (active) | 95% (active) | 99% (active) | 89.9% (active) | 98% (active) | 99% (active) | 92.7% (active)
O=C(O)c1ccc2c(c1)C(=O)c1ccccc1C2=O | -1% | 33% | 95.9% (active) | -1% | 28% | 99.3% (active) | 3% | 26% | 91.2% (active) | -1% | 30% | 14.2% | 1% | 31% | 98.7% (active) | -2% | 41% | 96.5% (active)
OC(Cc1cc(CC(O)(C(F)(F)F)C(F)(F)F)nc(CC(O)(C(F)(F)F)C(F)(F)F)c1)(C(F)(F)F)C(F)(F)F | 8% | 99% (active) | 99.5% (active) | 1% | 100% (active) | 99.5% (active) | -9% | 99% (active) | 99.4% (active) | 29% | 100% (active) | 97.8% (active) | -15% | 100% (active) | 99.3% (active) | 19% | 99% (active) | 99.5% (active)
S=C=Nc1ccc(N2CCOCC2)cc1 | 96% (active) | 99% (active) | 99.3% (active) | 31% | 100% (active) | 99.7% (active) | 41% | 99% (active) | 99.7% (active) | 10% | 99% (active) | 96.3% (active) | 26% | 98% (active) | 99.2% (active) | 33% | 99% (active) | 99.2% (active)
CCCCCCCCCCCC[n+]1ccccc1 (tested in a mixture with another compound) | 34% | 96% (active) | 99.1% (active) | 91% (active) | 96% (active) | 99.1% (active) | 31% | 97% (active) | 99.1% (active) | 18% | 94% (active) | 98.5% (active) | 88% (active) | 96% (active) | 99.2% (active) | 21% | 95% (active) | 99% (active)
Cc1cc2nc(CC(=O)c3ccncc3)c(=O)[nH]c2cc1C | -28% | 9% | 6.65% | 8% | -11% | 11.7% | 1% | 17% | 21.6% | -9% | 33% | 30.1% | -5% | 24% | 7.45% | -18% | 21% | 73.1% (active)
S=C(SSC(=S)N1CCOCC1)N1CCOCC1 | 97% (active) | 99% (active) | 99.3% (active) | 99% (active) | 100% (active) | 99.6% (active) | 99% (active) | 99% (active) | 99.2% (active) | 61% | 99% (active) | 99% (active) | 98% (active) | 99% (active) | 99.5% (active) | 98% (active) | 99% (active) | 99.5% (active)

Reference: PubChem BioAssay (NCI)
